# According to ChEMBL document CHEMBL1961873, “Compounds: GSK PKIS; Assays: Nanosyn kinase panel” (2012):
# Experiments:
# [1] = biological target: Sphingosine kinase 1 (Homo sapiens) (UniProt Q9NYA1); settings: at 1 µM;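 also: mean SPHK1 inhibition value reported from the GSK PKIS kinase panel screen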
# [2] = biological target: T1, Sphingosine kinase 2 (Homo sapiens) (UniProt Q9NRA0); settings: at 0.1 µM
# T1 sequence (whole entry): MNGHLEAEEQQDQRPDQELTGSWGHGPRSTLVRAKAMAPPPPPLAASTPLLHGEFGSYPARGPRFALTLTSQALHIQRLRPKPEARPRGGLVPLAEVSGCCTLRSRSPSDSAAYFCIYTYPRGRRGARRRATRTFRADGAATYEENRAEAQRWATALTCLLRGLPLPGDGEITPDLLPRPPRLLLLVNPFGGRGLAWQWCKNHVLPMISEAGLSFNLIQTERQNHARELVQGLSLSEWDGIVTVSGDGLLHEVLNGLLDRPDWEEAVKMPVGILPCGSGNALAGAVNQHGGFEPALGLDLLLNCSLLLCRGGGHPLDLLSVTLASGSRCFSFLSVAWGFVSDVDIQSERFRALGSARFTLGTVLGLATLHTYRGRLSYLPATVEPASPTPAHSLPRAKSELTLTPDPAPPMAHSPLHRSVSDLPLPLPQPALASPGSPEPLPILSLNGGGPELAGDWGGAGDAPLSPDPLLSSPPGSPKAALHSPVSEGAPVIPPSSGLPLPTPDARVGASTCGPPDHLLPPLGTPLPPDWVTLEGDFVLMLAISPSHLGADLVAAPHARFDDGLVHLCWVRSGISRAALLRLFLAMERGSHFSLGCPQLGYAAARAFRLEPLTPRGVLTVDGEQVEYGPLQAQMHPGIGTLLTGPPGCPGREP
# [3] = biological target: T1, Sphingosine kinase 2 (Homo sapiens); settings: at 1 µM
# [4] = biological target: Casein kinase II subunit alpha (Homo sapiens) (UniProt P68400); settings: at 0.1 µM
# Casein kinase II subunit alpha (Homo sapiens), sequence (P68400 whole entry, looked up): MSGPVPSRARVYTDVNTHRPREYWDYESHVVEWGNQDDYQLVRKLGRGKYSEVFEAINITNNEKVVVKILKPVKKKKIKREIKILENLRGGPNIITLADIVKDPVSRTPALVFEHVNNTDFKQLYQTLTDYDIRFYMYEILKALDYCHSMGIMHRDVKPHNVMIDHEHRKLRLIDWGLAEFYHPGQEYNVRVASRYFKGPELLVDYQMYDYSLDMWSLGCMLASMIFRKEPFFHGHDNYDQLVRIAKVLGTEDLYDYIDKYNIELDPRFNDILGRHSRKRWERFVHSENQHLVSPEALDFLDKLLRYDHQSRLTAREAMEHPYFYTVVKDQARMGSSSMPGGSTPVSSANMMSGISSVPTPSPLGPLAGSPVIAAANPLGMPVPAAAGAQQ
# [5] = biological target: Casein kinase II subunit alpha (Homo sapiens) (UniProt P68400); settings: at 1 µM
# [6] = biological target: T2, Inhibitor of nuclear factor kappa-B kinase subunit alpha (Homo sapiens) (UniProt O15111); settings: at 0.1 µM
# T2 sequence (whole entry): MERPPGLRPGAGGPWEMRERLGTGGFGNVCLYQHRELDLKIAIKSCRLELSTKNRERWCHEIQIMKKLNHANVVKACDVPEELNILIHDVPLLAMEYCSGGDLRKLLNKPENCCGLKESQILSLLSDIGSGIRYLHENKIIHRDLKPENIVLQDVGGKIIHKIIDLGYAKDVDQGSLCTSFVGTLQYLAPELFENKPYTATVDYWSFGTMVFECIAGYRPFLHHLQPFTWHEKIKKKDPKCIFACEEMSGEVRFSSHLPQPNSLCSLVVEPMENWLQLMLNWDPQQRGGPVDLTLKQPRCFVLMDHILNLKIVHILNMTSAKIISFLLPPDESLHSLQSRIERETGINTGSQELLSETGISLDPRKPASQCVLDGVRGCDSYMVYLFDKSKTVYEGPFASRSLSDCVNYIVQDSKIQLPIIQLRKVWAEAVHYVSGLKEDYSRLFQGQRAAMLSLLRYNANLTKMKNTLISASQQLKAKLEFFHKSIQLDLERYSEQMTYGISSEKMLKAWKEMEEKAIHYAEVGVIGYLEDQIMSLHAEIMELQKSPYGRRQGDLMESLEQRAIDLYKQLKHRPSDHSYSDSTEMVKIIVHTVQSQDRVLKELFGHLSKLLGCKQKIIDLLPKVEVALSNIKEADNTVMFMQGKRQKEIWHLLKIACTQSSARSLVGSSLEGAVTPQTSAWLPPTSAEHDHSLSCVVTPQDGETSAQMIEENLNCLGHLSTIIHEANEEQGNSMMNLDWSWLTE
# [7] = biological target: T2, Inhibitor of nuclear factor kappa-B kinase subunit alpha (Homo sapiens); settings: at 1 µM
# [8] = biological target: T3, Inhibitor of nuclear factor kappa-B kinase subunit beta (Homo sapiens) (UniProt O14920); settings: at 0.1 µM
# T3 sequence (whole entry): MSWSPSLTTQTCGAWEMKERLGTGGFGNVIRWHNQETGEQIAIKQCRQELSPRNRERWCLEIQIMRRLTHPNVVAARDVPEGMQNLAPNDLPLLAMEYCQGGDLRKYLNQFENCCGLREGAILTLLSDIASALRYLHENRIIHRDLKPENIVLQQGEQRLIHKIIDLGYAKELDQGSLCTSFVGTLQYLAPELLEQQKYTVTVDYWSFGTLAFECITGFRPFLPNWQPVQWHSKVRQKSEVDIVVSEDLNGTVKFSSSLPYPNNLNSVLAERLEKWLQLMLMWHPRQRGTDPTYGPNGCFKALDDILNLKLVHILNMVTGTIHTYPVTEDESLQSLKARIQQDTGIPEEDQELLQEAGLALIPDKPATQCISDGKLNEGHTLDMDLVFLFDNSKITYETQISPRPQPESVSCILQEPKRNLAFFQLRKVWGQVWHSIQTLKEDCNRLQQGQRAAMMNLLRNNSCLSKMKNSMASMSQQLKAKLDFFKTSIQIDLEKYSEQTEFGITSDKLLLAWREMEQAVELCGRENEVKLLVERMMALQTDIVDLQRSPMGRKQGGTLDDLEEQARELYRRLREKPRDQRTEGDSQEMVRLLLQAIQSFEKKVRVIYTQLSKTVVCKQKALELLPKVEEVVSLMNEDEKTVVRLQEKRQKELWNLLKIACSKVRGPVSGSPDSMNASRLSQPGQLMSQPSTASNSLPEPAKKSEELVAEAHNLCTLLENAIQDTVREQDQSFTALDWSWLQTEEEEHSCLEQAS
# [9] = biological target: T3, Inhibitor of nuclear factor kappa-B kinase subunit beta (Homo sapiens); settings: at 1 µM
# [10] = biological target: T4, Inhibitor of nuclear factor kappa-B kinase subunit epsilon (Homo sapiens) (UniProt Q14164); settings: at 0.1 µM
# T4 sequence (whole entry): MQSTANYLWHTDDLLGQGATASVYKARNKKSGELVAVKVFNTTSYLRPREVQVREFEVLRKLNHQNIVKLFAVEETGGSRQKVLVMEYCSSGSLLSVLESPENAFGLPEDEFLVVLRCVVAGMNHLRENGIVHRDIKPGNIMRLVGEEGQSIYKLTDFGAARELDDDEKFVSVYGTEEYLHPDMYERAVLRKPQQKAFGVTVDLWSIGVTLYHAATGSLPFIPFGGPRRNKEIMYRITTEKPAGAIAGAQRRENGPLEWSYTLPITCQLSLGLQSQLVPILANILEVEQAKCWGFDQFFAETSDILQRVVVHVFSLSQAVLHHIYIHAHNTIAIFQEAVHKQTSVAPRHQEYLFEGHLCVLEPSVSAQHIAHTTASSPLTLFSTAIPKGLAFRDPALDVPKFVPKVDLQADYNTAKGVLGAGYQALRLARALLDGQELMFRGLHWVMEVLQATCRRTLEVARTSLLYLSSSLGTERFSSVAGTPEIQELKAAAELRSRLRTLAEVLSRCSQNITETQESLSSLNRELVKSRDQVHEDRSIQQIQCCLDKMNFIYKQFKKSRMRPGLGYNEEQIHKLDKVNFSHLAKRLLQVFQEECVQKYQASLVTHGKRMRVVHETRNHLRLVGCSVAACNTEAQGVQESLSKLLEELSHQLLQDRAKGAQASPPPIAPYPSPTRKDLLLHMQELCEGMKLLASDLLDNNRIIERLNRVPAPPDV
# [11] = biological target: T4, Inhibitor of nuclear factor kappa-B kinase subunit epsilon (Homo sapiens); settings: at 1 µM
# [12] = biological target: T5, Serine/threonine-protein kinase Nek1 (Homo sapiens) (UniProt Q96PY6); settings: at 0.1 µM
# T5 sequence (whole entry): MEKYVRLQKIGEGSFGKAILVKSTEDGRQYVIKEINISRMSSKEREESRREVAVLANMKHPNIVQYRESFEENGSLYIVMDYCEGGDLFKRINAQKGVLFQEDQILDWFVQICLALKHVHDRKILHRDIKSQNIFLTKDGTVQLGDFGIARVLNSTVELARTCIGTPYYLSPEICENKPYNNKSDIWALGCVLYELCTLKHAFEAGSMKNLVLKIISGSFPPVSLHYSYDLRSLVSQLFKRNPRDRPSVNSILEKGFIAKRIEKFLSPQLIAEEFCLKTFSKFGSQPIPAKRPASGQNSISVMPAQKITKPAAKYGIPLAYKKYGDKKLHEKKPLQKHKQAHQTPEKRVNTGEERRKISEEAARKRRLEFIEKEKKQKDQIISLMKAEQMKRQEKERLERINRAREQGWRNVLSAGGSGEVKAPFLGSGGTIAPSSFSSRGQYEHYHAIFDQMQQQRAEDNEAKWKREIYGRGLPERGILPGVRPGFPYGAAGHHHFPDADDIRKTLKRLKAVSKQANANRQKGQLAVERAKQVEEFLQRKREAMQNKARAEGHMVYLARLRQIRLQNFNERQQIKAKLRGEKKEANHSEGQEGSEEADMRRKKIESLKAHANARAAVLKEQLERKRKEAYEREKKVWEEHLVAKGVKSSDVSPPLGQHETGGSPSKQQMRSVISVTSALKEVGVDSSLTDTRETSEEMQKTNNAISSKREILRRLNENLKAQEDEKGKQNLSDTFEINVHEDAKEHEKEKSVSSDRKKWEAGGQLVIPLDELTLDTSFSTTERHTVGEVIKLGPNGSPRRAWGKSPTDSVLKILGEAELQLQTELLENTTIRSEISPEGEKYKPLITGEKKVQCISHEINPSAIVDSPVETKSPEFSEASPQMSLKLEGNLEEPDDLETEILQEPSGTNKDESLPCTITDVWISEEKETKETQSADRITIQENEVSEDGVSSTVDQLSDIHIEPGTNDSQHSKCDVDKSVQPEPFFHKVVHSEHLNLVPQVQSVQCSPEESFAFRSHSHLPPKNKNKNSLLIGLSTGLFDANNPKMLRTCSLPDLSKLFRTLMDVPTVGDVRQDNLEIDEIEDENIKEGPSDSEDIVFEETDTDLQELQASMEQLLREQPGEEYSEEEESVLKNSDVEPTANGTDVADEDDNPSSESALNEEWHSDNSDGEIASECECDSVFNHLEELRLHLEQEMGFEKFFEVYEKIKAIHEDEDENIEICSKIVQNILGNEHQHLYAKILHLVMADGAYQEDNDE
# [13] = biological target: T5, Serine/threonine-protein kinase Nek1 (Homo sapiens); settings: at 1 µM
# [14] = biological target: T6, Serine/threonine-protein kinase Nek2 (Homo sapiens) (UniProt P51955); settings: at 0.1 µM
# T6 sequence (whole entry): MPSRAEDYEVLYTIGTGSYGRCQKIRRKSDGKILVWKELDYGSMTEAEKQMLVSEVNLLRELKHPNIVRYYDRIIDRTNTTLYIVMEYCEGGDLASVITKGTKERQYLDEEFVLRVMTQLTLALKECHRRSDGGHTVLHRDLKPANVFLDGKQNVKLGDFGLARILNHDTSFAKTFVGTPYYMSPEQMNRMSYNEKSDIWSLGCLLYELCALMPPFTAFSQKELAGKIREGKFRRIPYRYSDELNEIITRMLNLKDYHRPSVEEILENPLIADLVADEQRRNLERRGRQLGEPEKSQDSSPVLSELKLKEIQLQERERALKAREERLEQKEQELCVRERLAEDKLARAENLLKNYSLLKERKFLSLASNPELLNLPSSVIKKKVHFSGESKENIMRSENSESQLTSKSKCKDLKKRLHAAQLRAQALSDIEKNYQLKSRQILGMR
# [15] = biological target: T6, Serine/threonine-protein kinase Nek2 (Homo sapiens); settings: at 1 µM
# [16] = biological target: Serine/threonine-protein kinase Nek6 (Homo sapiens) (UniProt Q9HC98); settings: at 0.1 µM
# Serine/threonine-protein kinase Nek6 (Homo sapiens), sequence (Q9HC98 whole entry): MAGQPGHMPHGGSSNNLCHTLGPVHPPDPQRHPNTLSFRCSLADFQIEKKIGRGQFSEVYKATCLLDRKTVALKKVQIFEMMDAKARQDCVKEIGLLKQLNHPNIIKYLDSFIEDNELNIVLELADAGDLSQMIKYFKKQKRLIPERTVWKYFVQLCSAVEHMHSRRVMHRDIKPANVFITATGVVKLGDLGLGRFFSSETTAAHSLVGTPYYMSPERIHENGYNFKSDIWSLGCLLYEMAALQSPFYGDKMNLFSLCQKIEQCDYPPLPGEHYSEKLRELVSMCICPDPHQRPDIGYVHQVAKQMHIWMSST
# [17] = biological target: Serine/threonine-protein kinase Nek6 (Homo sapiens) (UniProt Q9HC98); settings: at 1 µM
# [18] = biological target: Serine/threonine-protein kinase Nek7 (Homo sapiens) (UniProt Q8TDX7); settings: at 0.1 µM
# Serine/threonine-protein kinase Nek7 (Homo sapiens), sequence (Q8TDX7 whole entry, looked up): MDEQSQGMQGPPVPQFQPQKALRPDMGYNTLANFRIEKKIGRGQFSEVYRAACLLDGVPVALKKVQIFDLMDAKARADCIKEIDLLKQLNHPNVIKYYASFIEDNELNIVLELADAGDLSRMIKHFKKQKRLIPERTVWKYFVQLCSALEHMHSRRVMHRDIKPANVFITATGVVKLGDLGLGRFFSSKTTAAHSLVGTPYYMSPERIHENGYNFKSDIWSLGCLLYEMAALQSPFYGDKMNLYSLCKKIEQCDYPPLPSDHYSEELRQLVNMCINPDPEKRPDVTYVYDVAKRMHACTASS
# [19] = biological target: Serine/threonine-protein kinase Nek7 (Homo sapiens) (UniProt Q8TDX7); settings: at 1 µM
# [20] = biological target: T7, Serine/threonine-protein kinase Nek9 (Homo sapiens) (UniProt Q8TD19); settings: at 0.1 µM;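 also: reported value is the mean percent inhibition of NEK9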
# T7 sequence (whole entry): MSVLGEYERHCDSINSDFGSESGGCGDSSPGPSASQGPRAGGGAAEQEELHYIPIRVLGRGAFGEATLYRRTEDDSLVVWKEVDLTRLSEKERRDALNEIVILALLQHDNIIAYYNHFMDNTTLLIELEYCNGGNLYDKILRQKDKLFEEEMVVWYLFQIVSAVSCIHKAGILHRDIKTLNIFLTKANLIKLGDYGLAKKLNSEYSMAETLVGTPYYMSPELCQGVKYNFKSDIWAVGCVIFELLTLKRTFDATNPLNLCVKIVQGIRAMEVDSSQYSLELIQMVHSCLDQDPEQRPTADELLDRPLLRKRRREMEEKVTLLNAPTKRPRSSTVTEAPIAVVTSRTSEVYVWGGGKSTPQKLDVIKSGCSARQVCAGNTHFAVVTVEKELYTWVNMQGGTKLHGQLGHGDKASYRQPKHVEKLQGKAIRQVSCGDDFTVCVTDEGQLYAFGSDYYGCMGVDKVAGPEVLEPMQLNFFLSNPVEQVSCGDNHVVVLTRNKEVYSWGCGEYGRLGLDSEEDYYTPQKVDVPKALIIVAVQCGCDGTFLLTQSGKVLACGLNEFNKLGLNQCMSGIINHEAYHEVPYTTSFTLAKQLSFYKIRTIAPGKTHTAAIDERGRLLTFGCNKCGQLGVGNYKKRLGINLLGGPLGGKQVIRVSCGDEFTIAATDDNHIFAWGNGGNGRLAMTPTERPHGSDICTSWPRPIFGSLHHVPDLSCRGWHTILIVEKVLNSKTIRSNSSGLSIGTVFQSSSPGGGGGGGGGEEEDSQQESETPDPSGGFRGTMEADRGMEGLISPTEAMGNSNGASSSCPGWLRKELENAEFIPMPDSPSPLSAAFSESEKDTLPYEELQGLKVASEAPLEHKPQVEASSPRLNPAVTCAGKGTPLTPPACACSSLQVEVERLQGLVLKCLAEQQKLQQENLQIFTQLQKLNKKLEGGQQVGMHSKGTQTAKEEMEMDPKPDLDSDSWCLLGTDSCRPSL
# Sphingosine kinase 1 (Homo sapiens), sequence (Q9NYA1 whole entry): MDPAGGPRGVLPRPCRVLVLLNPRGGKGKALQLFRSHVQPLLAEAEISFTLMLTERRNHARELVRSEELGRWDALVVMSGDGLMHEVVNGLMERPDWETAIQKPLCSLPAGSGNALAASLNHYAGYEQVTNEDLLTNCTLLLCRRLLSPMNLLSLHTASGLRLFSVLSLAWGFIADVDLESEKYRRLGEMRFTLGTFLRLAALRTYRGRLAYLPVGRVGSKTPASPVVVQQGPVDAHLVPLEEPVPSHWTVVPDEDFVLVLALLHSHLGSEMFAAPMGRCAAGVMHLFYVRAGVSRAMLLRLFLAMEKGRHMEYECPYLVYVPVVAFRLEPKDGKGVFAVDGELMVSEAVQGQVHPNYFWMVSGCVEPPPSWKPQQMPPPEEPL
smiles,measurement,setting,value
Cc1ccc(NC(=O)c2ccnc(N3CCCC3)c2)cc1-c1ccc(C(=O)NCC2CC2)cc1,inhibition,[1],0.63%
same,inhibition,[2],0.74%
same,inhibition,[3],-0.47%
same,inhibition,[4],7.04%
same,inhibition,[5],4.49%
same,inhibition,[6],0.55%
same,inhibition,[7],0.16%
same,inhibition,[8],9.14%
same,inhibition,[9],9.33%
same,inhibition,[10],5.82%
same,inhibition,[11],5.3%
same,inhibition,[12],2.74%
same,inhibition,[13],2.36%
same,inhibition,[14],5.44%
same,inhibition,[15],5.04%
same,inhibition,[16],1.43%
same,inhibition,[17],0.15%
same,inhibition,[18],6.37%
same,inhibition,[19],4.61%
same,inhibition,[20],5.79%
